Laboratory results reported in ChEMBL document CHEMBL3988442, “University of Dundee, Small-Polar-MMV Screening Library” (2021).

Key:
[1] = biological target: T1, Aspartate--tRNA(Asp/Asn) ligase (Mycobacterium tuberculosis (strain ATCC 25618 / H37Rv)) (UniProt P9WFW3); assay: Assay for Asp RNA synthetase-1 from Mycobacterium tuberculosis; type: functional; set-up: scale not given: direction of the effect not stated beside the values; settings: 30 µM; note: in the data most compounds retested in dose-response had high values
T1 sequence (whole entry): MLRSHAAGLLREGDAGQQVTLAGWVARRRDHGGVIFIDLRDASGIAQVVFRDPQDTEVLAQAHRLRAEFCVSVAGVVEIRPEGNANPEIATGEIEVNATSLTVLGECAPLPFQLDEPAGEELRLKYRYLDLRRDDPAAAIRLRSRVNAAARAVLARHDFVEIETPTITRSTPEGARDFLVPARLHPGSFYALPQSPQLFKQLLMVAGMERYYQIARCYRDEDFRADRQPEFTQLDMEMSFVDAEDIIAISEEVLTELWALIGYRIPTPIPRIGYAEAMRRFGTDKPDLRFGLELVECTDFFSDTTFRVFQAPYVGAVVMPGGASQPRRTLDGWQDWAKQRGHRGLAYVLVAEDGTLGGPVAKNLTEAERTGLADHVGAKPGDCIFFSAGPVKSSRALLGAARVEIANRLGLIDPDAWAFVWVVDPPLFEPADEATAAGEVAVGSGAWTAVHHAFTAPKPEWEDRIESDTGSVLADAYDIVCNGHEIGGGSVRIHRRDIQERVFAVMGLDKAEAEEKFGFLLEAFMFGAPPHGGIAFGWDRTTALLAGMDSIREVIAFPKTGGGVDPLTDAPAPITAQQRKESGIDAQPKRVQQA

[2] = biological target: Shiga toxin 2 (Escherichia coli O157:H7) (UniProt P09385+P09386); assay: E. coli 0.157:H7 Shiga Toxin SOP - stx2 screening assay; type: functional; set-up: scale not given: direction of the effect not stated beside the values; settings: 30 µM

Row | Compound | Percent Effect [1] [%] | Percent Effect [2] [%]
1 | O=C1CO[C@@H]2CN(CC3CCOCC3)C[C@H]2N1CC1CC1 | 14.8 | 5.99
2 | Cc1nc2ccnn2c(C)c1CCC(=O)N1CCN(C2CC2)CC1 | 3.26 | 33
3 | CC1CCN(Cn2nc(-c3ccc(F)cc3)oc2=O)CC1 | -0.789 | -14.8
4 | Cc1nc(CN(Cc2cccs2)C2CCS(=O)(=O)C2)oc1C (stereo unspecified) | -1.77 | 34.6
5 | CN(C)C(=O)N1CCn2nc(CNC(=O)CCC(F)(F)F)cc2C1 | 2.12 | -7.2
6 | O=c1ccc(-c2cccs2)nn1CN1CCCCCC1 | -1.83 | -4.33
7 | CCOCCOc1ccccc1C(=O)N1CCCC(c2ncc[nH]2)C1 (stereo unspecified) | 7.07 | -32.6
8 | COCCN(C)CCN1CC2(CCN(C3CCCOC3)CC2)OC1=O (stereo unspecified) | 3.6 | -60.6
9 | O=C(O)c1cc(S(=O)(=O)N2CCOc3ccccc32)ccc1F | -4.32 | -3.29
10 | CC(=O)N1CCCC1c1cccc(Cc2ccc(F)cc2)n1 (stereo unspecified) | -5.96 | 5.81
11 | CN1CC(=O)N(c2cccc(F)c2)CC12CCN(S(C)(=O)=O)C2 (stereo unspecified) | -0.565 | 8.46
12 | O=C(NCCNc1cnccn1)C1CCN(C(=O)N2CCCC2)CC1 | 6.24 | -37.5
13 | Cc1cccc(N2CC[C@@H]3CN(C(=O)c4ccco4)CCO[C@@H]3C2)n1 | -0.221 | 1.6
14 | Cc1ccoc1-c1nnc(CNCC2CCCN2c2cccnn2)o1 (stereo unspecified) | -2.62 | 5.85
15 | Cc1nn(C)c(C)c1NC(=O)CN1CCc2c(nc(C3CC3)n2C)C1 | -0.703 | -17.4
16 | CCc1ccc(C(=O)N2CCCC(n3cncn3)C2)o1 (stereo unspecified) | 1.95 | -18.7
17 | CC(C)NC(=O)[C@@H](NC(=O)N1CCN(c2ccc(Cl)cc2)CC1)C(C)C | -2.11 | -49
18 | COCc1cccc(NC(C)C(=O)N(C)Cc2cccc(F)c2)c1 (stereo unspecified) | -0.296 | -8.46
